Hit rate of the full screen: of about 360,000 compounds, about 1,100 (0.31%) were called active. Many of the other results were omitted from the sample, so actives are more common in it than they were. Unmarked numbers belong to inactive results. Rule as the data show it: active = activity change below about -80%; inconclusive = mostly about -51% to -80%; inactive = weaker than that.
The molecules below were run against RAC-alpha serine/threonine-protein kinase (Homo sapiens) (UniProt P31749) (assay: HTS Assay for Inhibitors of Akt Phophorylation: Primary Screen). Settings: Neuro2A IGF-stimulated pAkt S473 HTRF, 20 min; at 50 µM, hits give low values.
Source text: The serine/threonine protein kinase Akt (protein kinase B) regulates various cellular processes, including cell survival, growth, proliferation, migration and differentiation. It has been well established that Akt is activated through two essential steps involving membrane translocation and phosphorylation. Cytosolic Akt is recruited to the plasma membrane via the interaction between the PH domain and membrane PIP3 produced by phosphoinositide-3 kinase (PI3K) upon growth factor receptor stimulation. The membrane-Akt interaction results in conformational changes of Akt, enabling its activation through phosphorylation at T308 in the kinase domain and at S473 in the C-terminal hydrophobic motif by PDK1 and mTOR-rictor complex (mTORC2), respectively. […] These findings indicate that S473 phosphorylation, as an important modulator of Akt activation, may be a valuable drug target for cell growth, survival, proliferation and differentiation. These inhibitors also may have significant therapeutic potential with fewer side effects, especially for the conditions involving hyperactive Akt signaling, such as cancer and Alzheimer's disease.
To this end, a miniaturized assay was developed to be screened against the Molecular Libraries Small Molecule Repository (MLSMR).
NIH Chemical Genomics Center [NCGC]
NIH Molecular Libraries Probe Centers Network [MLPCN]
Assay Submitter (PI): Hee-Yong Kim, National Institute on Alcohol Abuse and Alcoholism
3 uL of Neuro2A cell suspension in DMEM containing 0.5% FBS and […] antibiotics mix was plated in a white solid bottom tissue culture-treated 1536-well plate (Greiner Bio-One, Monroe, NC) at 4,500 cells per well and incubated overnight at 37 deg C. 23 nL/well of compound solutions in DMSO was added with Pintool transfer (Kalypsis, San Diego, CA) at single […] final concentration. Then, the cells were stimulated with 1.5 uL of IGF (6 nM final concentration) and incubated at 37 deg C for 20 min. The reaction was terminated by the addition of 1.5 uL blocking reagent mixed with lysis buffer (1:25 correspondingly) provided with HTRF(R) Phospho Akt (Ser473) kit (Cisbio US, Bedford, MA), with following incubation for 50 min at ambient temperature. The detection HTRF conjugates from the kit were prepared according to the protocol, pre-mixed 1:1 prior to dispensing, and 2 uL/well was added with BioRAPTR FRD dispenser (Beckman Coulter). The assay plates were incubated for 24 hours at ambient temperature, and the HTRF fluorescence was measured using Envision plate reader (PerkinElmer) with excitation at 330nm, emission at 615nm (Eu(3)-Cryptate donor signal) and 665nm (d2 acceptor signal). The ratio of […] was calculated for each well.
% is scaled to controls: 0 for no effect and ±100 for the full control effect.

SMILES	activity change
O=C(NCc1ccccc1)C(c1ccc(F)cc1)N1CCN(C(=O)C2CCCO2)CC1 (configuration not stated)	inactive
CCOC(=O)[C@]12CCCC=C1N(CCC1=CCCCC1)C(=O)[C@H](CC(=O)NCCCCc1ccccc1)C2	inactive
Cc1ccc(F)cc1NC(=O)CSCc1c(C)noc1C	inactive
CCCCCc1c(-c2ccc(OC)c(OC)c2)ncn1CCc1ccccc1OC	inactive
CN(c1ccc(C(=O)N2CCc3ccccc3C2)cc1)S(C)(=O)=O	-108% (active)
CCCCC[C@H](C)N1C[C@@H](COCc2ccccc2)Oc2cc(N3CC[C@@H](N(C)C)C3)ccc2S1(=O)=O	inactive
Cc1cccc2cc(CN(Cc3nnnn3Cc3ccccc3)C3CCCC3)c(=O)[nH]c12	inactive
CCn1cc(C(=O)NCC2CCCO2)c(=O)c2cc(S(=O)(=O)N3CCCCC3)ccc21 (configuration not stated)	-109% (active)
Cc1ccccc1NC(=O)CSC(=O)c1ccccc1	inactive
Cc1cn(C)c(=O)n(C)c1=O	inactive
CS(=O)(=O)N1CCN=C1SCc1ccc(F)cc1	inactive
O=C1c2oc3ccccc3c(=O)c2C(c2cccc(O)c2)N1c1ccccn1 (configuration not stated)	inactive
O=C1C(=O)N(CCN2CCOCC2)C(c2ccccn2)/C1=C(/O)c1ccc(Cl)cc1 (configuration not stated)	-111% (active)
CC(C)OC(=O)CC(=O)CC(O)c1cccc([N+](=O)[O-])c1 (configuration not stated)	inactive
O=C(CCS(=O)(=O)c1cccc2nonc12)NCCc1ccccc1Cl	2.49%
Cc1cccc(C)c1NC(=O)C(c1ccc(C(F)(F)F)cc1)n1c(=O)c(-c2ccco2)nc2ccccc21 (configuration not stated)	inactive
CSc1ccccc1-c1nnc(-c2ccc(Cl)cc2)o1	-0.409%
Cc1c(Br)c([N+](=O)[O-])nn1C(C)C(=O)Nc1nccs1 (configuration not stated)	-109% (active)
O=C(Cn1cc(C(=O)c2cccs2)c2ccccc21)NCc1cccs1	-110% (active)
CCOC(=O)NC(=O)CSc1nnc(SCCC(=O)O)s1	inactive
CCOC(=O)C=Cc1ccc(C(=O)OCC)[nH]1	inactive
Cc1cc(C)cc(NS(=O)(=O)c2ccc(Oc3ncc(C(F)(F)F)cc3Cl)cc2)c1	-13.6%
CC(=O)N1CCC(C(=O)Nc2nc(-c3ccccc3)ns2)CC1	inactive
O=C1CC2(CCCC2)C(=O)N1CN1CCN(S(=O)(=O)c2ccc(F)cc2F)CC1	inactive
O=C(NNC(=O)C1CCN(c2ncccn2)CC1)c1ccccc1	inactive
CCC(C)N(C(=O)CSc1ncnc2c1cnn2-c1ccccc1)C1CCS(=O)(=O)C1 (configuration not stated)	inactive
CC(C)(C)n1nnnc1C(c1ccc2ncccc2c1)N1CCSCC1 (configuration not stated)	inactive
